Bioassay records (PubChem BioAssay)
Only some compounds are listed: those with a hit (about 1.9% of all), similar ones and a draw of the others.
BaF3 parental = parental Ba/F3 cell viability inhibition, counter-screen for JAK2V617F inhibitor project, murine pro-B, CellTiter-Glo luminescence | inhibition, % at 5.6 µM | actives 1.1% (n = 220,000) | CellTiter-Glo ATP luminescence;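 active = inhibition above a per-campaign cutoff, the mean inhibition of all tested compounds plus 3 SD, cut at about 27% in these data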;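 also: 0% = DMSO wells and 100% = JAK Inhibitor I control wells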
IEC-6 cytotox = cytotoxicity in IEC-6 intestinal epithelial cells, primary screen, cytotoxicity control for KLF5 inhibitor project, cell-based, luminescence; AID 1825, 2009; inhibition, % at 5 µM; actives 0.78% (n = 290,000); IEC-6 cytotoxicity, luminescence viability; in the data active = inhibition above about 22%;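 also: 0% = plate median of test compound wells and 100% = cytotoxic reference compound wells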
Ba/F3 V617F tox = reduced viability of JAK2V617F-dependent Ba/F3 cells, primary screen, JAK2V617F inhibitor project, cell-based, Ba/F3 EpoR-JAK2V617F, luminescence. actives 1.1% (n = 220,000). inhibition, % at 5.6 µM. ATP luminescence;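 active = inhibition above the campaign mean plus 3 SD over all tested compounds, cut at about 24% in these data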;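 also: cytokine-independent growth of Ba/F3 cells driven by EpoR plus mutant JAK2; 0% = DMSO-treated cells and 100% = JAK inhibitor I control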
KLF5 inhibitor = KLF5 expression inhibitors, primary screen, DLD-1 cells, luminescence. DLD-1 KLF5 promoter-luciferase reporter. actives 0.23% (n = 290,000). inhibition, % at 5 µM;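 active = inhibition above a per-plate limit of that plate's mean compound inhibition plus 3 SD, cut at about 60% in these data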;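 also: 0% = DMSO wells and 100% = LY294002 at 200 µM; higher means less KLF5 promoter-driven luciferase light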
APP 5UTR inh = inhibitors of APP translation via 5'UTR reporter, primary screen, APP 5'UTR luciferase, SH-SY5Y cells. SH-SY5Y APP 5'UTR-luciferase reporter, luminescence. inhibition, % at 2 µM. actives 0.82% (n = 190,000). AID 1285, 2008;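 active = inhibition above a set limit, derived from the sample mean plus 3 SD, cut at about 45% in these data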
An asterisk follows results filed as active; · = no result shown.

SMILES	BaF3 parental	IEC-6 cytotox	Ba/F3 V617F tox	KLF5 inhibitor	APP 5UTR inh
COc1ccc(/C=N/NC(=O)c2cc(=O)[nH]c3ccccc23)cc1OC	39*	2	3	-12	1
COc1ccc(OC)c(NS(=O)(=O)c2ccc(-c3coc(C)n3)cc2)c1	·	8	·	-19	·
Cc1ccccc1CC(=O)Nc1sc(C(C)C)cc1C(=O)N1CCOCC1	·	-6	·	-24	·
COc1ccc(CN(C(=O)CCC(=O)Nc2cc(C)on2)C(C(=O)NC(C)(C)C)c2cccc(OC)c2OC)cc1 (stereo unspecified)	·	0	·	-11	·
Cc1ccc(C(C)C)c(OCC(O)CNC2CCCC2)c1 (stereo unspecified)	·	-8	·	-22	·
O=S(=O)([N-]c1nc2ccccc2nc1-n1cc[n+](Cc2ccccc2)c1)c1ccccc1	0	7	3	0	·
COC(=O)c1cn(C(=O)c2ccc(C)cc2C)c2ccccc12	9	6	5	1	54*
CC(C)(C)C(=O)Cn1ncc(N2CCCC2)c(Br)c1=O	3	-7	-4	-74	-39
CCOC(=O)c1ccccc1NC(=O)N[C@@H](C)C(=O)OC	-1	-1	-2	-13	15
CCCCNC(=O)Nc1nnc(C(C)(C)C)s1	-1	0	0	-7	·
Cn1ncc(Cl)c1C(=O)N/N=C/c1cc2c(cc1[N+](=O)[O-])OCO2	3	-6	-3	-2	5
CCOc1ccc(N2C(=O)C(CC(=O)Nc3ccccc3)N(Cc3ccccn3)C2=S)cc1 (stereo unspecified)	27*	6	7	33	0
NC(=O)c1ncn([C@@H]2O[C@H](CO)[C@@H](O)[C@H]2O)n1	9	13	5	-23	-14
CC1(C)CC(=O)C2=C(C1)NC(=O)CC2c1cc(F)ccc1F (stereo unspecified)	3	-5	-1	-26	-22
Cc1n(C)c2cc(Cl)ccc2[n+]1Cc1ccccc1	94*	3	56*	-15	5
O=C1CC(c2ccccc2Cl)c2c(sc3c(=O)[nH]c(CCl)nc23)N1 (stereo unspecified)	0	2	1	-4	·
CCCCCCCCCCCCCCCCn1cc[n+](CC(C)=O)c1	75*	2	68*	2	20
CCC(C)NC(=S)Nc1ccc(C(=O)OC)cc1 (stereo unspecified)	50*	10	7	-22	-26
Cc1ccc(S(=O)(=O)Nc2ccc(Nc3ccccc3)cc2)cc1	·	12	·	6	·
CC(C)N(Cc1ccccc1)C(=O)CC(=O)N(Cc1ccccc1)C(C)C	·	1	·	-32	·
CC(C)Sc1nc2c(cnn2-c2ccc(Cl)cc2)c(=O)[nH]1	·	2	·	-28	·
CCOc1ccccc1-n1nnnc1SCC(=O)Nc1cc(C)on1	39*	4	-5	2	-6
CN1CCN(CCCC(=O)c2ccc(F)cc2)CC1	92*	-2	1	-7	-3
CC(C)(C)c1nnc(N/N=C/c2ccccc2)n(N)c1=O	6	-14	-2	0	-8
CCCCOC(=O)Cn1c(=O)c2c(nc(Br)n2Cc2ccccc2)n(C)c1=O	66*	3	2	-20	-3
SMILES	BaF3 parental	IEC-6 cytotox	Ba/F3 V617F tox	KLF5 inhibitor	APP 5UTR inh
CCc1ccc(N2CC(C(=O)Nc3nc4ccc(S(C)(=O)=O)cc4s3)CC2=O)cc1 (stereo unspecified)	·	0	·	-25	·
COc1ccc(-c2cc(C(=O)NN)[nH]n2)cc1OC	-2	1	-2	-37	73*
CCOc1ccccc1NC(=O)c1ccc(C(=O)Nc2ccccc2OCC)nc1	·	-4	·	5	·
CC(=O)Nc1cc(OC(C)=O)c2nonc2c1OC(C)=O	103*	100*	101*	115*	17
Cn1cc(C(=O)N2CCN(c3cccc(Cl)c3)CC2)c(=O)c2cc(S(=O)(=O)N3CCOCC3)ccc21	·	-2	·	-5	·
COc1cc2c(cc1OC)-c1cc3ccc4c(c3c[n+]1CC2)OCO4	57*	-2	49*	-10	11
O=C1C(Nc2cccc(O)c2)=C(N2CCCCC2)C(=O)c2ccccc21	99*	-4	87*	-34	-5
COc1ccc(C(=O)C2CCN(C(=S)NCCc3ccc(OC)c(OC)c3)CC2)cc1	3	6	2	3	11
C#CCn1c(C)cc(C)c(S(=O)(=O)c2ccccc2)c1=O	1	-12	1	-34	-8
CCN(CC)C(=O)NC1CCCCCCC1	0	-3	-3	-20	-6
COc1ccc(NC(=O)c2cn(CCC#N)nc2-c2cc3ccccc3o2)cc1	3	-8	7	-3	46*
O=C(NCc1cccnc1)NC1(C(F)(F)F)Oc2ccc(Cl)cc2O1 (stereo unspecified)	39*	2	52*	-14	22
CCN(CC(=O)Nc1ccccc1OC)CC(=O)Nc1ccccc1C(F)(F)F	9	6	3	26	18
O=C(Nc1cccc(-c2cn3cccnc3n2)c1)c1ccc(Br)o1	6	4	4	-24	54*
Cc1nn(C)c(C)c1CN(C)C(=O)CCCC(=O)O	93*	5	-2	7	-19
CC(=O)Nc1cccc(OCC(=O)NC(C)C(C)C)c1 (stereo unspecified)	1	3	-1	-3	69*
COc1ccc(-c2cn(CCc3c[nH]c4ccccc34)nn2)cc1	·	12	·	-9	·
CCOc1ncccc1C(=O)OCC(=O)Nc1ccc2c(c1)OCO2	3	8	1	-11	-3
CCOc1ccc(C(O)(c2ccccc2)C(CN2CCCC2)c2ccccc2)cc1 (stereo unspecified)	·	7	·	-27	·
COc1ccc(-c2nc(NC(=O)c3n[nH]c(=O)c4ccccc34)sc2C)cc1	8	22*	2	-18	16
O=[N+]([O-])c1ccc(Oc2c(F)c(F)nc(N3CCCC3)c2F)cc1	5	0	-1	-6	83*
COCCn1c(C)cc(C2=NNC(=NC3CC3)SC2)c1C	5	-8	-2	79*	88*
COc1ccc(CC(=O)Nc2cc(Cl)ccc2O)cc1	42*	4	70*	-22	-2
Cc1cc(NC(=O)CSc2nc(C(C)(C)C)nc3ccccc23)no1	4	-2	0	11	49*
Cn1c(=O)c(=O)n(C)c2cc(S(=O)(=O)N3CCc4ccccc43)ccc21	31*	2	-2	25	-11
CCN(CC)S(=O)(=O)c1cccc(C(=O)N/N=C/c2cccc(O)c2O)c1	4	-13	-2	-22	50*
O=C(NCCc1ccccc1)C1CCC(CNc2nc(=S)[nH]c3ccccc23)CC1 (stereo unspecified)	2	-1	-3	-3	-23
